Measured values reported in the OligoGym collection.

target: ARF4; experiment: pooled miR-30 sensor sort-seq; sequence = guide strand; conditions: shRNA
Further: reference of the scale not given here.

Row | Sequence | sensor-assay potency score (higher = more potent)
1 | TTGTGTTGCACAAGTGGCTTGA | 0.462
2 | TAATTTTGTTGTAACAAGCCTA | -0.0701
3 | TATCTTGACCACCAACATCCCA | -1.07
4 | TTTGTTTGCAAAAAGTAGCAGC | -0.61
5 | TACCACAAAAATAAGACCCTGG | 0.855

target: ARHGAP18; experiment: as above; conditions: shRNA

Row | Sequence | sensor-assay potency score (higher = more potent)
6 | TAAAAACACAATGCTTTCCTGT | 0.106
7 | TTCTCCATAACTTTGATGGTGG | -0.384
8 | TTCTATCCAATAGTCTTCCATA | -1.16
9 | TTTATTTACACTCTTGACTCAG | 0.18
10 | TTTGCTTCTAGTTCTTGGCAAA | -1.24
11 | TTGCACTCGAATCACTCCCTGA | -0.442
12 | TTTCTTTTGATTCTCTCTGTTG | -0.646
13 | TTTGACAACAACCACCTCTTGA | 0.34
14 | TTCTCCTTTCTTGAGAGTCTGG | -0.587
15 | ATTTGTACTCTTATCTTGCTTT | 0.153
16 | TTGGTTTACAATAAACTTGGGA | 0.294
17 | TTATTTACACTCTTGACTCAGC | -0.0105

target: ARHGAP21; experiment: as above; conditions: shRNA

Row | Sequence | sensor-assay potency score (higher = more potent)
18 | TATCTGACTTGAATCTAGCTGA | 0.41
19 | TTAAACTATCTAATCTTTCTTG | 0.206
20 | TTTCATTGCAAACACACACTGC | -0.187
21 | TAGACTTCCACTATCTGACTTG | 0.173
22 | TTGTTGAGTCACTAGTAGCTGA | -0.152
23 | TTTAGTATCATTGTGACACTGT | 0.875
24 | TAAATCTGAAGTACCAGCGTTT | 0.202
25 | TAAACTGCGACACAGATCCCAC | -0.61
26 | TTCTATTGGATAACAAATCTAC | -0.588
27 | TAAACTATCTAATCTTTCTTGT | 0.258
28 | TTATTTTTTGAGACCTCGCAGG | -0.693
29 | TTGTATATCAATATCAGCCATT | -0.872

target: ARHGAP30; experiment: as above; conditions: shRNA

Row | Sequence | sensor-assay potency score (higher = more potent)
30 | TAGGTCATCATAGGCACTCAGG | -1.26
31 | TGAATCTTGCTACACATTGCAC | -1.12
32 | TAGAGTTGGGCACTACAGCTGC | -0.34
33 | TTGACCTTCACTAGAGTGGGAC | -0.00464
34 | TTATTCTGAGACATTGACCTTC | 0.266
35 | AAGAGGATCGAGAAGCTCGGGA | -0.319
36 | TGCACAGCTCTTTAGCACCTGG | -0.978
37 | TTGTGTCGGAGACAAGTTCAGG | -1.32
38 | TTAATCTGGATTTAAAAGGGAC | -0.482
39 | TTTGGCACAGTCAACCTCCAGG | -0.36
40 | TCTTGCTACACATTGCACTGGG | 0.852
